Sampled rows, rich in hits. Any-hit rate of the full collection: about 2.4%.
Pol kappa inh-1 = inhibitors of human DNA polymerase kappa; Q9UBT6; purified Pol kappa, fluorescent DNA synthesis assay, 10 min; Potency, µM (top dose mostly 107 µM), without a hit: at the highest dose activity, negative = inhibition, actives largely listed as inhibitors; 400,000 tested, 0.53% active; also: % is scaled to controls: 0 for no effect and ±100 for the full control effect
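Here, compound and 10 nM enzyme are combined for 15 min at room temperature; adding 50 nM substrate (final) starts DNA synthesis, tracked by fluorescence at 0 and 10 min against buffer-only wells.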
Pol eta inh-1 = DNA polymerase eta (human) inhibition; AID 588591; Potency, µM (series often up to 114 µM), inactives show top-dose activity change, negative = inhibition, usual class: inhibitors; recombinant Pol eta, fluorescent DNA replication assay; 390,000 tested, 1.2% active; also: % is scaled to controls: 0 for no effect and ±100 for the full control effect
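Pol eta at 10 nM preincubated with compounds 15 min at room temperature; reaction started with fluorescent substrate (50 nM final) and read kinetically at 0 and 10 min.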
Pol iota inh = blocks human DNA polymerase iota activity; Q9UNA4; Pol iota fluorescent replication assay, 10 min; Potency, µM (doses to about 115 µM), without a hit: top-dose activity, negative = inhibition, most hits filed as inhibitors; 390,000 tested, 1% active
Target sequence (Q9UNA4 whole entry, looked up): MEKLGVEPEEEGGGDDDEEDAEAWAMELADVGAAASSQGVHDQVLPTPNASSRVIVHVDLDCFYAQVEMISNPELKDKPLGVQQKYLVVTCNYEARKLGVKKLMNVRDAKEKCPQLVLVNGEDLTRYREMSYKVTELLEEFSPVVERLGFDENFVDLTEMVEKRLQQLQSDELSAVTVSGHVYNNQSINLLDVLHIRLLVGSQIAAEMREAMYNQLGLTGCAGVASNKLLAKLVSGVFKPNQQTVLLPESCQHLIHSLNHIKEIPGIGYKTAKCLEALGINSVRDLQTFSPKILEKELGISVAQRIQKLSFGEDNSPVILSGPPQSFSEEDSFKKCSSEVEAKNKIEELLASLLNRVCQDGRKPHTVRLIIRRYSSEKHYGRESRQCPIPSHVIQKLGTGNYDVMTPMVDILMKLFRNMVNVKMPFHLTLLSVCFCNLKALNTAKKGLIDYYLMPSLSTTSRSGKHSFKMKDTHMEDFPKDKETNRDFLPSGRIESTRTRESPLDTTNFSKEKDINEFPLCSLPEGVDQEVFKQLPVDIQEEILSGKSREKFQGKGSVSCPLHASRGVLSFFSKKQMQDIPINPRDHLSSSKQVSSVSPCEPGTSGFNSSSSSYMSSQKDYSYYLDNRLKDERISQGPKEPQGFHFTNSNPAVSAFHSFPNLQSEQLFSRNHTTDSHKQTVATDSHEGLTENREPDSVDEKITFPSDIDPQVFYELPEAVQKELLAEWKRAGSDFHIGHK
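Fluorescent replication assay read twice, at 0 min and 10 min after adding 50 nM (final) substrate. Enzyme (10 nM) and compounds were first incubated 15 min at room temperature; enzyme-free buffer wells were negative controls.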
Pol beta inh = DNA polymerase beta (human) inhibition. AID 485314. P06746. Pol beta primer extension/strand displacement, fluorescence kinetic. 340,000 tested, 1.3% active. Potency, µM (highest dose often 114 µM), for inactives: at the highest dose activity change, negative = inhibition, hits mostly inhibitors; also: % is scaled to controls: 0 for no effect and ±100 for the full control effect
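Values derive from four-parameter Hill fits of normalized kinetic data: reads at 0 and 10 min following addition of 50 nM substrate to 10 nM Pol beta preincubated 15 min with compound.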
WRN helicase inh-1 = inhibitors of human WRN helicase; AID 651768; WRN helicase unwinding, fluorescent forked duplex, kinetic; Q14191; 360,000 tested, 0.46% active; Potency, µM (doses to about 114 µM), without a hit: at the top dose activity change, negative = inhibition, usual class: inhibitors; also: % is scaled to controls: 0 for no effect and ±100 for the full control effect; nearly all actives have a fitted effect of over 55% in size
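WRN at 20 nM final was preincubated with compound for 15 min at room temperature; reaction started with 100 nM forked duplex oligonucleotide carrying fluorophore and quencher plus 2 mM ATP (final). Unwinding followed kinetically by red fluorescence (ex 525/em 598 nm).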
FEN1 inh-1 = blocks human flap endonuclease 1 | Potency, µM (titrated, usually from 114 µM), without a hit: at the highest dose activity change, negative = inhibition, most hits filed as inhibitors | 390,000 tested, 0.35% active | Recombinant FEN1 flap cleavage, fluorescence, 15 min | P39748 | AID 588795; also: % is scaled to controls: 0 for no effect and ±100 for the full control effect; nearly all actives have a fitted effect of over 65% in size
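In this screen, 50 nM flap DNA substrate was added to 10 nM FEN1 pretreated with compound for 15 min at room temperature; cleavage was followed with reads at 0 and 15 min, and Hill fitting gave concentration–response parameters.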
PGK validate = validation of Trypanosoma brucei phosphoglycerate kinase inhibitors. shares compounds with Pol kappa inh-1. Potency, µM (top dose mostly 57.5 µM), for the others: top-dose activity change, negative = inhibition, usual class: inhibitors. AID 686980. 500 tested, 79% active. TbPGK coupled GAPDH assay, Kinase-Glo luminescence; also: % is scaled to controls: 0 for no effect and ±100 for the full control effect; nearly all actives have a fitted effect of over 65% in size
POLI cherry-pick = Confirm cherry-picked inhibitors of human polymerase iota; AID 720496; Potency, µM, most hits filed as inhibitors; 1,500 tested, 77% active; Pol iota primer extension, TAMRA/BHQ fluorescence; shares compounds with Pol kappa inh-1
Pol kappa inh-2 = Pol kappa (human) inhibition, cherry-pick confirmation | AID 720501 | Potency, µM, hits mostly inhibitors | 920 tested, 76% active | purified Pol-kappa, fluorescent strand-displacement substrate | shares compounds with Pol eta inh-1
Pol eta inh-2 = confirmation of human DNA polymerase eta inhibitors. shares compounds with Pol eta inh-1. Pol eta primer extension, TAMRA/BHQ fluorescence, 10 min. Potency, µM, usual class: inhibitors. 2,600 tested, 64% active. AID 720502
FEN1 inh-2 = FEN1 inhibition, cherry-pick retest. shares compounds with FEN1 inh-1. FEN1 flap cleavage, TAMRA/BHQ2 fluorogenic DNA substrate. Potency, µM, most hits filed as inhibitors. 880 tested, 79% active. AID 720498; also: nearly all actives have a fitted effect of over 60% in size
WRN helicase inh-2 = confirmation of human WRN helicase inhibitors; 610 tested, 63% active; Potency, µM (doses to about 57.1 µM), inactives show top-dose activity, negative = inhibition, usual class: inhibitors; WRN helicase DNA unwinding, fluorescence kinetic; shares compounds with WRN helicase inh-1; also: nearly all actives have a fitted effect of over 65% in size
TO DNA binding = binds DNA, flagged in WRN inhibitor counterscreen; shares compounds with WRN helicase inh-1; thiazole orange DNA binding displacement, fluorescence; Potency, µM (titrated, usually from 57.1 µM), for inactives: at the top dose activity change, negative = inhibition, hits mostly inhibitors; 610 tested, 10% active;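 also: drop in dye fluorescence marks compound binding to DNA; % is scaled to controls: 0 for no effect and ±100 for the full control effect; nearly all actives have a fitted effect of over 60% in size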
BLM counter = counter-screen for WRN helicase inhibitors: human BLM helicase inhibition | shares compounds with WRN helicase inh-1 | Recombinant BLM helicase DNA unwinding, red fluorescence | Potency, µM (doses to about 57.1 µM), inactives show at the top dose activity change, negative = inhibition, hits mostly inhibitors | 610 tested, 60% active; also: nearly all actives have a fitted effect of over 60% in size
The depositor's hits bear a star; ? = inconclusive; . = no result given; [ ] = remark or other dose. Calls follow the shape of the dose curve; as a rule, active = well fitted curve in the direction sought with a large enough effect; inconclusive = small, poorly fitted or top-dose-only effect, or another doubt; inactive = no such curve, though single readings can be large; an effect the other way counts as inactive or inconclusive. Potency is read from the fitted curve at half-maximal effect.

SMILES	Pol kappa inh-1	Pol eta inh-1	Pol iota inh	Pol beta inh	WRN helicase inh-1	FEN1 inh-1	POLI cherry-pick	Pol eta inh-2	WRN helicase inh-2	TO DNA binding	BLM counter	others
NCCNCCNCCN	0%	-9%	-18%	7%	5%	19%	.	.	.	.	.
COc1cc(OC)cc(C(=O)Nc2ccc(S(=O)(=O)N3CCCCC3c3cccnc3)cc2)c1 (stereo unspecified)	-10%[60.1 µM]	-8%	?	-17%	.	-19%	.	.	.	.	.
Cc1ccc(CN(C(=O)c2ccc(OCC(C)C)cc2)c2ccccn2)o1	-24%	-15%	23%	0%	.	1%	.	.	.	.	.
Oc1ccc(OCc2ccccc2)cc1	-12%[19.4 µM]	.	.	.	.	.	.	.	.	.	.
Cc1cc(Cl)ccc1OCC(=O)Nc1cccc(-c2nc3ccccc3o2)c1	-8%	.	-4%	.	.	0%	.	.	.	.	.
Cc1cc(S(=O)(=O)C(CNC(=O)c2ccc(OC(C)C)cc2)c2cccs2)ccc1F (stereo unspecified)	-15%[60.1 µM]	?	-11%	11%	.	-16%	.	.	.	.	.
O=C(c1cccc(F)c1)N1CCC[C@@]2(CCN(c3ccccc3)C2)C1	-13%[60.1 µM]	.	.	.	.	.	.	.	.	.	.
COc1ccc2nc3cc(Cl)ccc3c(Nc3ccc(O)c(CN4CCN(C)CC4)c3)c2c1	79µM*	?	?	.	18µM*	22µM*	?	.	6.1µM*	11µM*	22µM*
CC(C)NC(=O)Cc1csc2nc(-c3ccccc3)cn12	-8%[60.1 µM]	-12%	-6%	-1%	.	15%	.	.	.	.	.
CC(=O)Nc1sc2c(c1-c1nc3ccccc3s1)CN(C(C)C)CC2	50µM*	?	13µM*	.	.	6.3µM*	24*	.	.	.	.	Pol kappa inh-2=17*;FEN1 inh-2=11*
CCCCCCNC(=O)c1cc(-c2ccco2)nc2ccccc12	50µM*	13µM*	?	7.9µM*	40µM*	-8%	27*	30*	?	-23%	17µM*
COc1ccccc1Nc1ccc2c(O)cc(S(=O)(=O)O)cc2c1	0.89µM*	2.2µM*	1.1µM*	.	-113%	22µM*	19*	15*	6.1µM*	?	5.4µM*	PGK validate=8.2µM*;Pol kappa inh-2=3*;FEN1 inh-2=67*
COc1ccc(Cn2c(C)nc3c(c2=O)c2nc4ccccc4nc2n3Cc2ccco2)cc1	35µM*	8.9µM*	3.2µM*	.	8.4µM*	40µM*	13*	30*	.	.	.	FEN1 inh-2=?
C=C1c2cccc(O)c2C(O)=C2C(=O)[C@]3(O)C(O)=C(C(N)=O)C(=O)[C@@H](N(C)C)[C@@H]3[C@@H](O)[C@H]12	6.3µM*	32µM*	2.8µM*	11µM*	?	?	7.5*	13*	.	.	.	Pol kappa inh-2=3.8*;FEN1 inh-2=34*
O=C1CCC/C1=C/Nc1ccc(Cl)cc1	-2%	-6%	-13%	-9%	4%	-3%	.	.	.	.	.
C/C=C(/C)C(=O)Nc1cccc(C2=NOC3(C2)C[C@@H](C(N)=O)N(C(=O)CC(c2ccccc2)c2ccccc2)C3)c1 (stereo partly specified)	-7%	-30%	?	3%	-1%	2%	.	.	.	.	.
Cc1nnc(NS(=O)(=O)c2ccc(N)cc2)s1	-5%	-15%	-4%	-13%	.	-12%	.	.	.	.	.
NS(=O)(=O)c1cc(C(=O)NC2CCSc3ccccc32)ccc1Cl (stereo unspecified)	0.79µM*	-100%	1.3µM*	0.32µM*	0.84µM*	2.8µM*	0.6*	0.6*	0.54µM*	-21%	0.27µM*	PGK validate=0.15µM*;Pol kappa inh-2=0.27*;FEN1 inh-2=3.8*
O=C1CC(c2ccc(O)c(O)c2)Oc2c1ccc(O)c2O (stereo unspecified)	1.8µM*	0.79µM*	1.6µM*	0.4µM*	3.2µM*	3.5µM*	3.4*	3.4*	1.1µM*	?	0.96µM*	PGK validate=0.92µM*;FEN1 inh-2=34*
CC(=O)N1CCc2cc(S(=O)(=O)CCC(=O)NCc3cccs3)ccc21	-4%	7%	6%	13%	11%	-10%	.	.	.	.	.
CC1=Nc2ccccc2/C1=C\c1nc(-c2ccc(F)cc2)oc1O	?	?	?	35µM*	?	71µM*	?	34*	19µM*	106%	19µM*	FEN1 inh-2=24*
COc1cc(/C=N/N2C(=O)CSC2=S)cc(Br)c1O	40µM*	25µM*	?	35µM*	50µM*	79µM*	?	67*	.	.	.	Pol kappa inh-2=38*;FEN1 inh-2=43*
CC(OC(=O)/C(C#N)=C/c1ccc(N(C)C)cc1)C(=O)N(C)c1ccccc1 (stereo unspecified)	79µM*	79µM*	50µM*	.	56µM*	50µM*	24*	34*	.	.	.	FEN1 inh-2=38*
CC(C(=O)O)N1C(=O)/C(=C/C=C/c2ccco2)SC1=S (stereo unspecified)	1.3µM*	0.79µM*	0.79µM*	1.3µM*	2.4µM*	7.9µM*	1.9*	1.3*	0.54µM*	-11%	0.96µM*	PGK validate=2.9µM*;FEN1 inh-2=15*

Screening data deposited in PubChem by National Center for Advancing Translational Sciences (NCATS).
